These results are taken from PMC5540273 (PLoS ONE, 2017).

The structures appear in SMILES notation.
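Also: KINOMEscan kinase panel screen.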

For the first experiment, the system named is ACVR2B. The note with it: concentration: 1 μM, replicates: in singlicate; n = 1.
With `Nc1n[nH]c2ncc(-c3ccccc3)cc12` [SB-517081], the “%Inh” value is given as 5%.

On to `COc1cc(Nc2nccc(N3CCC(NC(=O)C4COc5ccccc5O4)C3)n2)cc(OC)c1OC` (stereo not drawn) [GSK1379761], for which the “%Inh” value worked out at 13%.

For `COc1cc2ncn(-c3cc(OCCCc4ccccc4)c(C(N)=O)s3)c2cc1OC` [GSK205189], the “%Inh” value turned out to be 0%.

In the case of `CCC(=O)c1c(-c2ccccc2)c2cc(Cl)ccc2c(=O)n1Cc1cc(C(=O)NC2CC2)n(C)n1`, the “%Inh” value came out at 0%.

Consider `C[C@@H]1CC[C@H](C(=O)NC2CCCCC2)CN1c1cc(-c2ccc3c(N)n[nH]c3c2)nc(N)n1` [GSK2291363], for which the “%Inh” value is 0%.

As for `CCc1ccc(-c2ccc3c(c2)-c2nn(C)cc2S(=O)(=O)N3C)cc1`, the “%Inh” value came out at 1%.

For `Cc1nnc(-c2ccc(C)c(-c3ccc(C(=O)O)cc3)c2)o1` [GW608005], the “%Inh” value was determined as 0%.

For the compound `COc1cc(OC)cc(-c2cc3cnc(N)nc3nc2NC(=O)NC(C)(C)C)c1`, the “%Inh” value was 0%.

On to `COC(=O)c1c(-c2ccccc2)c2cc(Br)ccc2c(=O)n1Cc1ccc(S(C)(=O)=O)cc1`, for which the “%Inh” value came to 0%.

With `Cl.NS(=O)(=O)c1cccc(Nc2cc(-c3ccc(F)cc3)n[nH]2)c1` [GW824645], the “%Inh” value came to 0%.

For `CCC(=O)c1c(-c2ccccc2)c2cc(Cl)ccc2c(=O)n1Cc1cc(S(C)(=O)=O)n(CC(N)=O)n1`, the “%Inh” value is 0%.

Consider `COc1cc2nccc(Nc3ccc(OCc4ccc(NC(C)=O)cc4)cc3)c2cc1OC.Cl` [GW440135], for which the “%Inh” value was 1%.

As to `COc1cccc(C2=C(Nc3cccc(C(=O)O)c3)C(=O)NC2=O)c1` [SB-390770], the “%Inh” value is reported as 40%.

`CN1C(=O)C(Nc2cc(Cl)c(O)c(Cl)c2)=C(c2ccc(Cl)cc2)C1=O` [SB-404321]: the “%Inh” value amounted to 0%.

With `O=C(Nc1n[nH]c2cc(-c3ccccc3F)ccc12)C1CC1` [SB-733371], the “%Inh” value came to 48%.

In the case of `COc1cc2nccc(Nc3cccc(Oc4ccccc4)c3)c2cc1OC.Cl` [GW284543], the “%Inh” value came to 0%.

For the compound `COc1cc2ncn(-c3cc(OCc4ccncc4)c(C(N)=O)s3)c2cc1OC` [GSK336313], the “%Inh” value is listed as 0%.

Consider `Cc1ccc(Oc2ccc(Nc3ncnc4cc[nH]c34)cc2C)cn1`, for which the “%Inh” value is given as 0%.

`COc1ccc(-n2cnc3c(N)ncnc32)cc1` [SKF-97236]: the “%Inh” value is reported as 32%.

Regarding `O=C(NCCNc1ccnc(Nc2ccc(F)cc2)n1)Nc1ccc2c(c1)OCO2` [GSK1379882], the “%Inh” value worked out at 0%.

In the case of `COc1ccc(-c2cc3c(C)nc(N)nc3n([C@H]3CC[C@H](O)CC3)c2=O)cn1`, the “%Inh” value stood at 0%.

Take `O=C(Nc1ccc2c(c1)OCO2)NC1CCN(c2ccnc(NCc3ccc(F)cc3)n2)CC1` [GSK1379859]: the “%Inh” value amounted to 0%.

`O=c1cc(N2CCOCC2)nc2n(Cc3ccc(F)c(Cl)c3)ccn12` [GSK2297099]: the “%Inh” value came to 0%.

Consider `CCC(=O)c1c(-c2ccccc2)c2cc(Cl)ccc2c(=O)n1Cc1ccc(C(=O)O)cc1`, for which the “%Inh” value amounted to 0%.

For the compound `CCS(=O)c1ccc(-c2coc3ccc(-c4nnc(C)o4)cc23)cc1` (stereo not drawn), the “%Inh” value was 0%.

In the case of `CC(C)(C)c1ccc(C(=O)Nc2cn3cc(-c4ccccc4)ccc3n2)cc1`, the “%Inh” value was found to be 0%.

In the case of `Nc1nc(N)c2nc(-c3ccccc3)[nH]c2n1` [SKF-12778], the “%Inh” value was found to be 26%.

As for `Cc1nc(N(C)[C@H]2CN(C(=O)CC#N)CC[C@H]2C)c2cc[nH]c2n1`, the “%Inh” value was determined as 0%.

As to `CCC(=O)c1c(-c2ccccc2)c2cc(Cl)ccc2c(=O)n1Cc1cc(S(C)(=O)=O)n(CCC(C)(C)O)n1`, the “%Inh” value worked out at 9%.

On to `CCn1c(-c2nonc2N)nc2ccccc21` [SB-693162/GW549034], for which the “%Inh” value amounted to 0%.

In the case of `CCn1c(-c2ccoc2)nc2cnccc21` [SB-733887], the “%Inh” value is 18%.

Regarding `Cc1cccc(-c2cc(-c3c[nH]nc3-c3ccccn3)ccn2)c1` [GW679395], the “%Inh” value is on record as 3%.

Turning to `Nc1ncnc2c1ncn2-c1cccc(F)c1` [SKF-97560], the “%Inh” value turned out to be 0%.

Consider `CN1C(=O)C(Nc2ccccc2)=C(c2ccccc2)C1=O` [SB-300079], for which the “%Inh” value was 0%.

For `OCCCNc1nccc(-c2c(-c3cccc(C(F)(F)F)c3)nn3cc(C(F)(F)F)ccc23)n1` [GW630813], the “%Inh” value came to 0%.

`COc1ccc(-c2cc3c(C)nc(N)nc3n([C@H]3CC[C@H](OCCO)CC3)c2=O)cn1`: the “%Inh” value worked out at 0%.

For a further experiment, the system named is ACVRL1. The note with it: concentration: 1 μM, replicates: in singlicate; n = 1.
In the case of `Nc1n[nH]c2ncc(-c3ccccc3)cc12` [SB-517081], the “%Inh” value is listed as 0%.

Take `COc1cc(Nc2nccc(N3CCC(NC(=O)C4COc5ccccc5O4)C3)n2)cc(OC)c1OC` (stereo not drawn) [GSK1379761]: the “%Inh” value turned out to be 0%.

Regarding `COc1cc2ncn(-c3cc(OCCCc4ccccc4)c(C(N)=O)s3)c2cc1OC` [GSK205189], the “%Inh” value came out at 0%.

Regarding `CCC(=O)c1c(-c2ccccc2)c2cc(Cl)ccc2c(=O)n1Cc1cc(C(=O)NC2CC2)n(C)n1`, the “%Inh” value was determined as 0%.

For the compound `C[C@@H]1CC[C@H](C(=O)NC2CCCCC2)CN1c1cc(-c2ccc3c(N)n[nH]c3c2)nc(N)n1` [GSK2291363], the “%Inh” value was found to be 0%.

For `CCc1ccc(-c2ccc3c(c2)-c2nn(C)cc2S(=O)(=O)N3C)cc1`, the “%Inh” value came out at 0%.

For `Cc1nnc(-c2ccc(C)c(-c3ccc(C(=O)O)cc3)c2)o1` [GW608005], the “%Inh” value is on record as 0%.

For the compound `COc1cc(OC)cc(-c2cc3cnc(N)nc3nc2NC(=O)NC(C)(C)C)c1`, the “%Inh” value is recorded as 0%.

Turning to `COC(=O)c1c(-c2ccccc2)c2cc(Br)ccc2c(=O)n1Cc1ccc(S(C)(=O)=O)cc1`, the “%Inh” value turned out to be 0%.

Turning to `Cl.NS(=O)(=O)c1cccc(Nc2cc(-c3ccc(F)cc3)n[nH]2)c1` [GW824645], the “%Inh” value came to 0%.

Turning to `CCC(=O)c1c(-c2ccccc2)c2cc(Cl)ccc2c(=O)n1Cc1cc(S(C)(=O)=O)n(CC(N)=O)n1`, the “%Inh” value is given as 0%.

For the compound `COc1cc2nccc(Nc3ccc(OCc4ccc(NC(C)=O)cc4)cc3)c2cc1OC.Cl` [GW440135], the “%Inh” value was found to be 4%.

`COc1cccc(C2=C(Nc3cccc(C(=O)O)c3)C(=O)NC2=O)c1` [SB-390770]: the “%Inh” value came to 4%.

On to `CN1C(=O)C(Nc2cc(Cl)c(O)c(Cl)c2)=C(c2ccc(Cl)cc2)C1=O` [SB-404321], for which the “%Inh” value came out at 0%.

Turning to `O=C(Nc1n[nH]c2cc(-c3ccccc3F)ccc12)C1CC1` [SB-733371], the “%Inh” value is 0%.

Take `COc1cc2nccc(Nc3cccc(Oc4ccccc4)c3)c2cc1OC.Cl` [GW284543]: the “%Inh” value came out at 0%.

On to `COc1cc2ncn(-c3cc(OCc4ccncc4)c(C(N)=O)s3)c2cc1OC` [GSK336313], for which the “%Inh” value was 0%.

Turning to `Cc1ccc(Oc2ccc(Nc3ncnc4cc[nH]c34)cc2C)cn1`, the “%Inh” value came to 0%.

Regarding `COc1ccc(-n2cnc3c(N)ncnc32)cc1` [SKF-97236], the “%Inh” value was 10%.

`O=C(NCCNc1ccnc(Nc2ccc(F)cc2)n1)Nc1ccc2c(c1)OCO2` [GSK1379882]: the “%Inh” value came out at 0%.

`COc1ccc(-c2cc3c(C)nc(N)nc3n([C@H]3CC[C@H](O)CC3)c2=O)cn1`: the “%Inh” value stood at 0%.

Consider `O=C(Nc1ccc2c(c1)OCO2)NC1CCN(c2ccnc(NCc3ccc(F)cc3)n2)CC1` [GSK1379859], for which the “%Inh” value is recorded as 0%.

In the case of `O=c1cc(N2CCOCC2)nc2n(Cc3ccc(F)c(Cl)c3)ccn12` [GSK2297099], the “%Inh” value is reported as 0%.

On to `CCC(=O)c1c(-c2ccccc2)c2cc(Cl)ccc2c(=O)n1Cc1ccc(C(=O)O)cc1`, for which the “%Inh” value was 0%.

Consider `CCS(=O)c1ccc(-c2coc3ccc(-c4nnc(C)o4)cc23)cc1` (stereo not drawn), for which the “%Inh” value is 6%.

On to `CC(C)(C)c1ccc(C(=O)Nc2cn3cc(-c4ccccc4)ccc3n2)cc1`, for which the “%Inh” value is given as 5%.

As for `Nc1nc(N)c2nc(-c3ccccc3)[nH]c2n1` [SKF-12778], the “%Inh” value is 3%.

For the compound `Cc1nc(N(C)[C@H]2CN(C(=O)CC#N)CC[C@H]2C)c2cc[nH]c2n1`, the “%Inh” value is recorded as 5%.

On to `CCC(=O)c1c(-c2ccccc2)c2cc(Cl)ccc2c(=O)n1Cc1cc(S(C)(=O)=O)n(CCC(C)(C)O)n1`, for which the “%Inh” value turned out to be 17%.

Regarding `CCn1c(-c2nonc2N)nc2ccccc21` [SB-693162/GW549034], the “%Inh” value amounted to 0%.

Take `CCn1c(-c2ccoc2)nc2cnccc21` [SB-733887]: the “%Inh” value stood at 0%.

In the case of `Cc1cccc(-c2cc(-c3c[nH]nc3-c3ccccn3)ccn2)c1` [GW679395], the “%Inh” value was 0%.

`Nc1ncnc2c1ncn2-c1cccc(F)c1` [SKF-97560]: the “%Inh” value stood at 0%.

`CN1C(=O)C(Nc2ccccc2)=C(c2ccccc2)C1=O` [SB-300079]: the “%Inh” value is given as 0%.

As for `OCCCNc1nccc(-c2c(-c3cccc(C(F)(F)F)c3)nn3cc(C(F)(F)F)ccc23)n1` [GW630813], the “%Inh” value is recorded as 0%.

Take `COc1ccc(-c2cc3c(C)nc(N)nc3n([C@H]3CC[C@H](OCCO)CC3)c2=O)cn1`: the “%Inh” value is 0%.
